Test results taken from the supplement of paper PMC10849652.
The full data set covers some 8,800 targets. This sample favours those with a hit. About 0.5% of all pairs of compound and target were hits.

Legend:
Assay in all cases: log2 fold change, soluble protein after heating vs DMSO (PISA); higher = thermal stabilisation; K562 lysate, 10 uM; active = over 0.2 and 3.5 SD of the protein, either way, in both replicates (recomputed)
[1] = compound: Cc1cn(-c2cc(NC(=O)c3ccc(C)c(Nc4nccc(-c5cccnc5)n4)c3)cc(C(F)(F)F)c2)cn1 [nilotinib]
Summary of the method: (§1)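 K562 pellets were dounce-homogenised in PBS pH 7.4 containing 1 mM MgCl2, and the crude extract, at 1 mg/mL protein, was exposed to 10 μM compound for 30 min. Aliquots were heated for 3 min across 48°C-58°C, pooled, brought to 0.5% NP-40 at 4°C and spun at 21,000xg for 90 min, with the supernatant taken as soluble protein. TMTpro 16plex LC-MS/MS with equalised channel sums quantified that protein. Values are log-two fold changes in thermal stability relative to solvent controls, taken from duplicates.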

[2] = compound: Cc1nc(Nc2n[nH]c3c2CN(C(=O)N[C@H](CN(C)C)c2ccccc2)C3(C)C)c2sccc2n1
Summary of the method: as §1

[3] = compound: Cc1nc(Nc2ncc(C(=O)Nc3c(C)cccc3Cl)s2)cc(N2CCN(CCO)CC2)n1 [dasatinib]
Summary of the method: as §1

[4] = compound: Cc1ncc(-c2ccnc(Nc3ccc(S(C)(=O)=O)cc3)n2)n1C(C)C
Summary of the method: as §1

[5] = compound: Cn1cc(-c2ccc3c(c2)CCN3C(=O)Cc2cccc(C(F)(F)F)c2)c2c(N)ncnc21
Summary of the method: as §1

[6] = compound: Cn1cc(CNCC2CCN(c3ncc(C(=O)NO)cn3)CC2)c2ccccc21 [quisinostat]
Summary of the method: as §1

[7] = compound: Cn1cncc1[C@@](N)(c1ccc(Cl)cc1)c1ccc2c(c1)c(-c1cccc(Cl)c1)cc(=O)n2C [tipifarnib]
Summary of the method: as §1

[8] = compound: NC(=O)Nc1cc(-c2cccc(F)c2)sc1C(=O)N[C@H]1CCCNC1
Summary of the method: as §1

[9] = compound: NC(=O)c1cnc(N[C@@H]2CCCC[C@@H]2N)nc1Nc1cccc(-n2nccn2)c1
Summary of the method: as §1

[10] = compound: NC1(c2ccc(-c3nc4ccn5c(=O)[nH]nc5c4cc3-c3ccccc3)cc2)CCC1
Summary of the method: as §1

[11] = compound: NCC(=O)Nc1ccc(-n2nc(C(F)(F)F)cc2-c2ccc3c(ccc4ccccc43)c2)cc1
Summary of the method: as §1

[12] = compound: O=C(CCCCCCC(=O)Nc1ccccc1)NO [vorinostat]
Summary of the method: as §1

[13] = compound: O=C(O)c1ccc2c(c1)nc(Nc1cccc(Cl)c1)c1ccncc12 [silmitasertib]
Summary of the method: as §1

[14] = compound: O=C1NC(=O)C(c2cnc3ccccn23)=C1c1cn2c3c(cc(F)cc13)CN(C(=O)N1CCCCC1)CC2
Summary of the method: as §1

[15] = compound: c1cn2cc(-c3ccc4cn[nH]c4c3)nc(Nc3ccc(N4CCOCC4)cc3)c2n1 [entospletinib]
Summary of the method: as §1

Measured: log2 fold change

MED13L (UniProt Q71F56)
Chain of UniProt Q71F56 (Q71F56 whole entry, looked up): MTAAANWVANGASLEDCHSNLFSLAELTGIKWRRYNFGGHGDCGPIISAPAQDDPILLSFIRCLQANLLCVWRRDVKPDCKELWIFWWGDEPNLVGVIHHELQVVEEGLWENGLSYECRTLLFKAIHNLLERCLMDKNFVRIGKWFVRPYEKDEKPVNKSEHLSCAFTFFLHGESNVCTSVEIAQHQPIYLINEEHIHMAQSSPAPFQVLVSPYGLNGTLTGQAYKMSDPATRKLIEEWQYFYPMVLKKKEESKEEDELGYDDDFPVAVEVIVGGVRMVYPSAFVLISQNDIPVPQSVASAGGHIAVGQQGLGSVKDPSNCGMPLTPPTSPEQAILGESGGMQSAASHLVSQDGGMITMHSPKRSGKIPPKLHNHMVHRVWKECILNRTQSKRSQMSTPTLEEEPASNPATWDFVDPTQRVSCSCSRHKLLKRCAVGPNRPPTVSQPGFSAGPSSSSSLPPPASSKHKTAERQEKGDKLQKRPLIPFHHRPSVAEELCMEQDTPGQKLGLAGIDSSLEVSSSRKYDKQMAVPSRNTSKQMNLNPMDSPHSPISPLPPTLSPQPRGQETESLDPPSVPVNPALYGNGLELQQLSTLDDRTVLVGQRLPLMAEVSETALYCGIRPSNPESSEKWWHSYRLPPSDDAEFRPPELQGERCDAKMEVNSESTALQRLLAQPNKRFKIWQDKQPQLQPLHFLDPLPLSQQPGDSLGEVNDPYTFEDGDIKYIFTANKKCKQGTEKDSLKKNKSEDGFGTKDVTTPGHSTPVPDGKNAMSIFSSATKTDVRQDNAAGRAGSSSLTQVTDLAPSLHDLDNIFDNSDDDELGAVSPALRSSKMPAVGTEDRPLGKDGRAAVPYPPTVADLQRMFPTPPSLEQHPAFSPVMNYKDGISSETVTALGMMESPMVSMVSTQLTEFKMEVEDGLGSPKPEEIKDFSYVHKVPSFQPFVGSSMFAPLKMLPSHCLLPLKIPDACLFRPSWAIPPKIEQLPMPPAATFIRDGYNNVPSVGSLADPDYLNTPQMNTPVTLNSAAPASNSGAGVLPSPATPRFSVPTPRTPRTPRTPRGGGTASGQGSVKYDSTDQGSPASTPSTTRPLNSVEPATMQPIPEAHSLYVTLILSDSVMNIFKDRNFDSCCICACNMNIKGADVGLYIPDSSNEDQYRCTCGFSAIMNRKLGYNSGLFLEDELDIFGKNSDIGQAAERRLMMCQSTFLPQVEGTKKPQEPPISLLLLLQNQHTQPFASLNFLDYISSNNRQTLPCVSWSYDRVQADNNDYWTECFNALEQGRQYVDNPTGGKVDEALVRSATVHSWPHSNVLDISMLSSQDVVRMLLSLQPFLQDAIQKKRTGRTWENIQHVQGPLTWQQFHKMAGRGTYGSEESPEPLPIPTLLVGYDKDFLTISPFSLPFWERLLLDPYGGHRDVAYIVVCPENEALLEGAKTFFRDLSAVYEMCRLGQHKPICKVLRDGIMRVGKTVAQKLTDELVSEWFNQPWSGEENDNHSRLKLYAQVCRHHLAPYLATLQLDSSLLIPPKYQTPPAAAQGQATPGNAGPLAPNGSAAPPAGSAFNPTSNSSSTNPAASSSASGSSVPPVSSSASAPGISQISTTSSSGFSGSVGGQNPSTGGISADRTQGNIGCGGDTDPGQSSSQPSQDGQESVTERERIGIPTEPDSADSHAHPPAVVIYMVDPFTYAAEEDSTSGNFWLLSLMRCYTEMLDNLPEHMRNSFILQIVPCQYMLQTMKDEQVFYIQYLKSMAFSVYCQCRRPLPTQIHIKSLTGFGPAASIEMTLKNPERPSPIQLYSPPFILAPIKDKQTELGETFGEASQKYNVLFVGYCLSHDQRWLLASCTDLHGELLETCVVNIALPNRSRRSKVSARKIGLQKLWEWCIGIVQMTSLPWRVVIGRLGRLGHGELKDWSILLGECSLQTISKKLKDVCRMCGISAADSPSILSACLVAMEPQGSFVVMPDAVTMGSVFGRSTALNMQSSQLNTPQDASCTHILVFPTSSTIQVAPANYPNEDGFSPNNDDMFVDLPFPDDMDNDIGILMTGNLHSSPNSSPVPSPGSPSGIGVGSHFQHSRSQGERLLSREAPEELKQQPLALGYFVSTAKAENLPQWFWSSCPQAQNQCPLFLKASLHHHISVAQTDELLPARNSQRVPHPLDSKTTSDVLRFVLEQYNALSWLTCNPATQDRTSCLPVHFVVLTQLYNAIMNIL
active: [12] -0.253
inactive: [1] 0.06 | [2] -0.056 | [3] 0.017 | [4] 0.032 | [5] 0.045 | [6] -0.055 | [7] -0.012 | [8] 0.069 | [9] 0.014 | [10] 0.015 | [11] -0.057 | [13] 0.017 | [14] 0.017 | [15] -0.052

KLHL12 isoform 2 (UniProt Q53G59)
Chain of UniProt Q53G59 (Q53G59 whole entry, looked up): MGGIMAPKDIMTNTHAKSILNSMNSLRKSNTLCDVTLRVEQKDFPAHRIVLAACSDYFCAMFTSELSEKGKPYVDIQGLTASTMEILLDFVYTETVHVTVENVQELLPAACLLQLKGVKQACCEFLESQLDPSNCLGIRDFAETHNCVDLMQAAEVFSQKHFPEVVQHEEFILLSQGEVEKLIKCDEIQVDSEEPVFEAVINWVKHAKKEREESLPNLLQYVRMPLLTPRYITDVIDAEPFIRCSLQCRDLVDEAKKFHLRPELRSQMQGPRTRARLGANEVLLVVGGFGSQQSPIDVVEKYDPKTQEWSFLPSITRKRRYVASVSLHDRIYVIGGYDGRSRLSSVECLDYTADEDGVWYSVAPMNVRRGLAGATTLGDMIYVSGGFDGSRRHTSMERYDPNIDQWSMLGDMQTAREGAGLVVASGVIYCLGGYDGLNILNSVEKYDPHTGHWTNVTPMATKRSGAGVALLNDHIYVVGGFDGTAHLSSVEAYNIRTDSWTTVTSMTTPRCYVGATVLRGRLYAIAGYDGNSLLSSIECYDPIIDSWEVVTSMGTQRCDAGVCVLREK
inactive: [1] -0.037 | [2] -0.044 | [3] -0.056 | [4] 0.064 | [5] -0.07 | [6] 0.04 | [7] 0.015 | [8] 0.097 | [9] 0.043 | [10] 0.035 | [11] 0.135 | [12] -0.108 | [13] 0.024 | [14] 0.003

MAP2K4 isoform 2 (UniProt P45985)
inactive: [1] -0.013 | [2] 0.052 | [3] -0.014 | [4] 0.248 | [5] 0.046 | [6] -0.112 | [7] -0.023 | [8] 0.019 | [9] 0.063 | [10] 0 | [11] -0.119 | [12] -0.216 | [13] 0.023 | [14] 0.013 | [15] 0.028

LIG3 (UniProt P49916)
active: [12] -0.411
inactive: [1] 0.012 | [2] 0.002 | [3] -0.011 | [4] -0.019 | [5] 0.046 | [6] -0.024 | [7] -0.004 | [8] 0.059 | [9] 0.008 | [10] 0.011 | [11] -0.061 | [13] 0.018 | [14] -0.012 | [15] -0.004

MAPK14 (UniProt Q16539)
Chain of UniProt Q16539 (Q16539 whole entry, looked up): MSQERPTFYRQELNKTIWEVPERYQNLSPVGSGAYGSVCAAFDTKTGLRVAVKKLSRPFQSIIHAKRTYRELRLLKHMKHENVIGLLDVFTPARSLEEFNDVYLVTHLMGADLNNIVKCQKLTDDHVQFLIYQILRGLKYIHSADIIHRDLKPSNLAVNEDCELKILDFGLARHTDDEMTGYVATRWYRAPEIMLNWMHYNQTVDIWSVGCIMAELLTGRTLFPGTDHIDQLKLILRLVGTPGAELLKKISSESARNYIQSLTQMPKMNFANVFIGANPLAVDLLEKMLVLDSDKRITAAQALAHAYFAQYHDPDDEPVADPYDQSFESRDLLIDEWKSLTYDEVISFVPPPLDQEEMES
inactive: [1] 0.563 | [2] 0.038 | [4] 0.069 | [5] -0.029 | [6] -0.025 | [7] -0.137 | [8] -0.012 | [9] -0.005 | [10] -0.042 | [11] -0.007 | [12] -0.294 | [13] 0.279 | [14] 0.015 | [15] -0.005
active: [3] 0.984

LRRC40 (UniProt Q9H9A6)
Chain of UniProt Q9H9A6 (Q9H9A6 whole entry, looked up): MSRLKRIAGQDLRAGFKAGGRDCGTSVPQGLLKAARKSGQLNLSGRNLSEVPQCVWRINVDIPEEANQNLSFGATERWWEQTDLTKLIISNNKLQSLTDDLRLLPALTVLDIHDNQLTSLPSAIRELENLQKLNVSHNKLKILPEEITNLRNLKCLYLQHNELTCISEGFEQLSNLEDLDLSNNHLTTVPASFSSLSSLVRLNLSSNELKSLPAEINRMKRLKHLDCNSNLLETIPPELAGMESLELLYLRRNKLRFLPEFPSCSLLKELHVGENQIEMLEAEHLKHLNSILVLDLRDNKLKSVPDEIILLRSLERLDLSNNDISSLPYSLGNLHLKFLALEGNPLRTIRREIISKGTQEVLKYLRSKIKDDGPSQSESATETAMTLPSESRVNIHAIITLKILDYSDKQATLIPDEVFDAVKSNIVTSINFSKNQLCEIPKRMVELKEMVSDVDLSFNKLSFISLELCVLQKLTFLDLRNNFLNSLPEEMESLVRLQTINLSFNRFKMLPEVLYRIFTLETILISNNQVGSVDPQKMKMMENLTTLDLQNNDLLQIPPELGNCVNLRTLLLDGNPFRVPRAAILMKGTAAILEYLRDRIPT
inactive: [1] -0.008 | [2] -0.01 | [3] -0.012 | [4] -0.035 | [5] 0.017 | [6] 0.032 | [7] -0.032 | [8] 0.004 | [9] 0.004 | [10] 0.029 | [11] -0.005 | [13] 0.027 | [14] -0.043 | [15] 0.02
active: [12] -0.315

MAPKAPK2 (UniProt P49137)
inactive: [1] 0.032 | [2] 0.068 | [3] -0.043 | [4] -0.008 | [5] 0 | [6] 0.01 | [7] 0.032 | [8] 0.148 | [9] 0.022 | [10] 0.008 | [11] -0.019 | [13] 0.072 | [14] -0.014 | [15] 0.04
active: [12] -0.36

MITD1 (UniProt Q8WV92)
Chain of UniProt Q8WV92 (Q8WV92 whole entry, looked up): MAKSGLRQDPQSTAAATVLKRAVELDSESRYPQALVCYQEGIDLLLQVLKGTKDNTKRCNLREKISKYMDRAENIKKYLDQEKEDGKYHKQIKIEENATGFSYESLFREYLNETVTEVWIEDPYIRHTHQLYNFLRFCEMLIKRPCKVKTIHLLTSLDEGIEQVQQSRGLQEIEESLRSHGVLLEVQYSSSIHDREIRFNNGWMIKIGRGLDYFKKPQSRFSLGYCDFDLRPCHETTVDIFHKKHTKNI
active: [12] 0.255
inactive: [1] -0.022 | [2] 0.089 | [3] 0.011 | [4] -0.09 | [5] 0.027 | [6] 0.027 | [7] 0.022 | [8] 0.03 | [9] 0.07 | [10] -0.047 | [11] 0.01 | [13] -0.051 | [14] -0.079 | [15] -0.024

LYAR (UniProt Q9NX58)
inactive: [1] 0.01 | [2] -0.021 | [3] 0.002 | [4] 0.005 | [5] 0.014 | [6] 0.003 | [7] 0 | [8] -0.002 | [9] -0.016 | [10] -0.012 | [11] 0.011 | [12] 0.109 | [13] 0.005 | [14] 0.001 | [15] 0.014

LUZP1 (UniProt Q86V48)
Chain of UniProt Q86V48 (Q86V48 whole entry, looked up): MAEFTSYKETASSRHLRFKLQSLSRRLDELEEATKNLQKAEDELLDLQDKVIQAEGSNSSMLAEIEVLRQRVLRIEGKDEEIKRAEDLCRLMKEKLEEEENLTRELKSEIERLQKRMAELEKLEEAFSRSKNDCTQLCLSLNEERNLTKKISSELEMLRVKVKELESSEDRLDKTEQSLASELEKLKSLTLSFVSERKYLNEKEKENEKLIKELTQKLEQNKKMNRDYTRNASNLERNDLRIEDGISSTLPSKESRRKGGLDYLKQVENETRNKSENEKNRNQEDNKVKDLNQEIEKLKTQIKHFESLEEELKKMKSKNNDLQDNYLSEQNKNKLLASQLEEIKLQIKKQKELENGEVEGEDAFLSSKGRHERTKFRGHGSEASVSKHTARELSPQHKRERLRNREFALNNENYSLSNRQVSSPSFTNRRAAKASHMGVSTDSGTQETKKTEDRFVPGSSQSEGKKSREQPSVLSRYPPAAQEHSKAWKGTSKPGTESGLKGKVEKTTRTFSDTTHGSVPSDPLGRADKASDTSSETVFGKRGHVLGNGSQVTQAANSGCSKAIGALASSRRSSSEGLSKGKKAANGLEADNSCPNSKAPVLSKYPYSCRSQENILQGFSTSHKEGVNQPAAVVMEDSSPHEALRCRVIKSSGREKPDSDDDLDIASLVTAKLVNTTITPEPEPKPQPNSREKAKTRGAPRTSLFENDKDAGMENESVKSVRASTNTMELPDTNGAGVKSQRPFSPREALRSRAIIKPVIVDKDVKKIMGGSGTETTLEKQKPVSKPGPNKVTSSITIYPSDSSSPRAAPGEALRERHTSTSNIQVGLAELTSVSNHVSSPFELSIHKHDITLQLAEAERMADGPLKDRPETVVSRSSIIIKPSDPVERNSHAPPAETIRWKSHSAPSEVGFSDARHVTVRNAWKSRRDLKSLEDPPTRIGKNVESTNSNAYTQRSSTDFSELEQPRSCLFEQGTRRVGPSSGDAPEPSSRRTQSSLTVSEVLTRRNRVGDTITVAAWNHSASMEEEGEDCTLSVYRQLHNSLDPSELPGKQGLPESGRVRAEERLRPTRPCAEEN
active: [12] -0.248
inactive: [1] 0.013 | [2] -0.046 | [3] -0.004 | [4] -0.02 | [5] 0.062 | [6] -0.03 | [7] -0.005 | [8] 0.109 | [9] 0.01 | [10] 0.027 | [11] 0.094 | [13] 0.129 | [14] 0.022 | [15] -0.03

MLLT11 (UniProt Q13015)
inactive: [1] 0.068 | [2] 0.03 | [3] -0.015 | [4] -0.051 | [5] -0.06 | [6] -0.029 | [7] -0.204 | [8] 0.107 | [9] 0.011 | [10] 0.055 | [11] 0.08 | [12] 0.104 | [13] -0.203 | [14] -0.016 | [15] 0.034
